# Measurements as given in PubChem BioAssay (NCATS).
# “And” between values parts separate entries of the source, which are not always exact repeats. Identical values can stand only once. Inconclusive results are not listed. A call without a number means that no potency is given here. Values without a mark were called inactive. The source made the active and inactive calls. Unless noted, the call rests on the fitted dose curve.
# Columns and labels:
# [1] = biological target: Estrogen receptor (Homo sapiens) (UniProt P03372); assay: qHTS assay for small molecule agonists of estrogen receptor alpha signaling (AID 588514); further: nearly all actives have a fitted effect of over 70% in size
# Estrogen receptor (Homo sapiens), sequence (P03372 whole entry, looked up): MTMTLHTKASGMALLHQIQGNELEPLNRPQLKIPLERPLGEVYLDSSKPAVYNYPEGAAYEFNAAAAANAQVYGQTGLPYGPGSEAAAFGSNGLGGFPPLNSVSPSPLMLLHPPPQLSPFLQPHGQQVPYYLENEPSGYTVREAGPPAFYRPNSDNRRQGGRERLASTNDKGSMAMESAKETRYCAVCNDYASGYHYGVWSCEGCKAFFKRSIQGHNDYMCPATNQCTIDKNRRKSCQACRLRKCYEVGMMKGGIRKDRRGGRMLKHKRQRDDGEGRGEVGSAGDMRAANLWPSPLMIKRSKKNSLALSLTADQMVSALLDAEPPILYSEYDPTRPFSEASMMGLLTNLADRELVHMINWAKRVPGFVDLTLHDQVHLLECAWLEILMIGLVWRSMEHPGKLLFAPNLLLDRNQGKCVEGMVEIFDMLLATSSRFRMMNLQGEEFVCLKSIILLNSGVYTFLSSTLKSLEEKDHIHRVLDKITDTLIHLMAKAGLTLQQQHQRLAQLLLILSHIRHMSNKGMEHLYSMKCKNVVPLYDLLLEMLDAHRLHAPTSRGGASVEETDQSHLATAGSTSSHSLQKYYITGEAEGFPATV
# Summary of the method: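 Reporter-gene assay. […] controls beta-lactamase in HEK 293 GripTite cells; after 18 hrs with compound, CCF4 substrate is added for 2 hrs and fluorescence is read.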
# [2] = biological target: Androgen receptor (Homo sapiens) (UniProt P10275); assay: qHTS assay for small molecule agonists of androgen receptor signaling (AID 588515; active means well fitted curve in the direction sought with a large enough effect in the signal ratio, with a control signal flat; the % refers to the signal ratio; further: potency means the concentration at half of the fitted maximal effect); settings: AR-UAS-bla HEK293, beta-lactamase ratio, agonist 16 h; activation: stronger effect = higher value
# Androgen receptor (Homo sapiens), sequence (P10275 whole entry, looked up): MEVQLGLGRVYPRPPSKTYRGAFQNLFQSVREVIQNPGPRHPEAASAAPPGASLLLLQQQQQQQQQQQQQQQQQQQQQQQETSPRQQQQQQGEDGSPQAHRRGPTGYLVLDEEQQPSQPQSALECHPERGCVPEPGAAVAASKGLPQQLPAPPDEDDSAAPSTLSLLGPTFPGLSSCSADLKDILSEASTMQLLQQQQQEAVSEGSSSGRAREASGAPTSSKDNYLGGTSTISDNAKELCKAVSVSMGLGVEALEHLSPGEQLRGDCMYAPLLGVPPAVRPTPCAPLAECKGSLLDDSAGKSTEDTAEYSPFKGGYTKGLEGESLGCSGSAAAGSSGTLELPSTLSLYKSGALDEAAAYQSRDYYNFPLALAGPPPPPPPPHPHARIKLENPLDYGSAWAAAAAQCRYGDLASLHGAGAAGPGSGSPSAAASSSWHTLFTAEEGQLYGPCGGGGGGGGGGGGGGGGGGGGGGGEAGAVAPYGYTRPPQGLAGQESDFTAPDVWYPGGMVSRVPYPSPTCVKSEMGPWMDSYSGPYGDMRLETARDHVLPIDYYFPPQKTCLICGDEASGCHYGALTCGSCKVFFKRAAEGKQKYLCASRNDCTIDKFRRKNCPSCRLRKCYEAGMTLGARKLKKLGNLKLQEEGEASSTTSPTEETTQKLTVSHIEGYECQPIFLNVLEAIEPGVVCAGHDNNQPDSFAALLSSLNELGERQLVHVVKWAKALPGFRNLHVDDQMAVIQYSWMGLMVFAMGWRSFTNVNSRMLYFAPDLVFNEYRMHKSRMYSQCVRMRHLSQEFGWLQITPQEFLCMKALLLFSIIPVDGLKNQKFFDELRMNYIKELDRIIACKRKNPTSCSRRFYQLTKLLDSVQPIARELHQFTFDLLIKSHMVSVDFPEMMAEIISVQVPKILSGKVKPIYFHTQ
# Summary of the method: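 EC50 and efficacy came from Hill fits of titrations (up to 92 uM) normalized to 30 nM R1881 as 100% and DMSO as 0%. Compound exposure was 16 h at 37 C on AR-UAS-bla HEK293 cells, with a 405/460/530 nm CCF4 fluorescence read.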
# [3] = biological target: Bile acid receptor (Homo sapiens) (UniProt Q96RI1); assay: qHTS assay for small molecule antagonists of farnesoid X receptor signaling (AID 588526)
# Bile acid receptor (Homo sapiens), sequence (Q96RI1 whole entry, looked up): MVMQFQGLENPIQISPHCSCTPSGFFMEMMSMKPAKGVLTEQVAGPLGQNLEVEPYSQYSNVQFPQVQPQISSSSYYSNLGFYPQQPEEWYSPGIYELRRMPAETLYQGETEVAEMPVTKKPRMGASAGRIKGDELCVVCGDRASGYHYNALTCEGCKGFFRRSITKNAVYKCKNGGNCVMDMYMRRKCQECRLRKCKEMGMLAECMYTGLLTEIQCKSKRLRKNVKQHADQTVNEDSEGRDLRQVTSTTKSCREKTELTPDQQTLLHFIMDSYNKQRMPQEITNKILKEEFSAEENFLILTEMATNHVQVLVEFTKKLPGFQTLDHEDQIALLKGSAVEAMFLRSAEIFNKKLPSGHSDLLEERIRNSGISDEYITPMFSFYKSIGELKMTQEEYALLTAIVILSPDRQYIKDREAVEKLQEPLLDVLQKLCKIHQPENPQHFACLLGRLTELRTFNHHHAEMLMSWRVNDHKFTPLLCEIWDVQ
# Summary of the method: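 Concentration-response titrations were fitted to the Hill equation for half-maximal inhibition and maximal response, with data normalised to 50 uM chenodeoxycholic acid and DMSO control wells. Cells: FXR-UAS-bla HEK293T, dialyzed FBS.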
# [4] = biological target: Glucocorticoid receptor (Homo sapiens) (UniProt P04150); assay: qHTS assay for small molecule agonists of glucocorticoid receptor signaling (AID 588532; active means well fitted curve in the direction sought with a large enough effect in the signal ratio, with a control signal flat; the % refers to the signal ratio); settings: HeLa MMTV-bla, beta-lactamase ratio, agonist, 18 h; stronger effect = higher value; percent of dexamethasone control, DMSO zero
# Glucocorticoid receptor (Homo sapiens), sequence (P04150 whole entry, looked up): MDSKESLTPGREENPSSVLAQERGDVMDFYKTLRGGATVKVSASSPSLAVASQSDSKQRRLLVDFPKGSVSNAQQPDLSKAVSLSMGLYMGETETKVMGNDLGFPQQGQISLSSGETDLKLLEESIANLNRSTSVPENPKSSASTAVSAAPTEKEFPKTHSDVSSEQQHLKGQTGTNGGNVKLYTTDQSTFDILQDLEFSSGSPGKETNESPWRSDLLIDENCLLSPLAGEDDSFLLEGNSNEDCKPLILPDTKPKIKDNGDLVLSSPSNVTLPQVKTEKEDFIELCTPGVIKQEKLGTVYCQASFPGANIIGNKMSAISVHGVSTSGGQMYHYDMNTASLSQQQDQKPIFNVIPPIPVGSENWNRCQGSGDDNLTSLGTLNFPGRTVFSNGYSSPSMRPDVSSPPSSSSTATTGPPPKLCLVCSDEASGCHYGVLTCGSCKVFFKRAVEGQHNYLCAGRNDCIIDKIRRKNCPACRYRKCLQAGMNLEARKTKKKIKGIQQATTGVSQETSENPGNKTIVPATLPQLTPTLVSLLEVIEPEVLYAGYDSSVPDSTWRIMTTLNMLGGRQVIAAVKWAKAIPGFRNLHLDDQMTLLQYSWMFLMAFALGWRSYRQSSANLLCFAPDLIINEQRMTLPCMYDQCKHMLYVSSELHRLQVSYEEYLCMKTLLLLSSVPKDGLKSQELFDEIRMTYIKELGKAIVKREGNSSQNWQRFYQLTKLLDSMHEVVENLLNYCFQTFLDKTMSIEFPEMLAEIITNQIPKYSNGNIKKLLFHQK
# Summary of the method: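 MMTV-bla HeLa, beta-lactamase reporter; medium with 1% charcoal/dextran-stripped FBS; cpds up to 92 uM, 18 h, 37 C; CCF4 readout 460/530 nm; Hill fit → EC50, efficacy vs 0.1 uM dexamethasone = 100%.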
# [5] = biological target: Glucocorticoid receptor (Homo sapiens) (UniProt P04150); assay: qHTS assay for small molecule antagonists of glucocorticoid receptor signaling (AID 588533; active means well fitted inhibition curve with a large enough effect in the signal ratio, with a control signal flat, not every such curve was filed as active; the % refers to the signal ratio;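 further: cells stimulated with 2 nM dexamethasone as agonist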)
# Summary of the method: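 Antagonist-mode qHTS: compound titrations added to GRE-bla HeLa cells, then dexamethasone 2 nM final; 18 h, 37 C. CCF4 FRET fluorescence normalized to dexamethasone and DMSO; IC50 from Hill fit.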
# [6] = biological target: Peroxisome proliferator-activated receptor gamma (Homo sapiens) (UniProt P37231); assay: qHTS assay for small molecule agonists of peroxisome proliferator-activated receptor gamma signaling (AID 588536; active means well fitted curve in the direction sought with a large enough effect in the signal ratio, with a control signal flat, not every such curve was filed as active; the % refers to the signal ratio)
# Peroxisome proliferator-activated receptor gamma (Homo sapiens), sequence (P37231 whole entry, looked up): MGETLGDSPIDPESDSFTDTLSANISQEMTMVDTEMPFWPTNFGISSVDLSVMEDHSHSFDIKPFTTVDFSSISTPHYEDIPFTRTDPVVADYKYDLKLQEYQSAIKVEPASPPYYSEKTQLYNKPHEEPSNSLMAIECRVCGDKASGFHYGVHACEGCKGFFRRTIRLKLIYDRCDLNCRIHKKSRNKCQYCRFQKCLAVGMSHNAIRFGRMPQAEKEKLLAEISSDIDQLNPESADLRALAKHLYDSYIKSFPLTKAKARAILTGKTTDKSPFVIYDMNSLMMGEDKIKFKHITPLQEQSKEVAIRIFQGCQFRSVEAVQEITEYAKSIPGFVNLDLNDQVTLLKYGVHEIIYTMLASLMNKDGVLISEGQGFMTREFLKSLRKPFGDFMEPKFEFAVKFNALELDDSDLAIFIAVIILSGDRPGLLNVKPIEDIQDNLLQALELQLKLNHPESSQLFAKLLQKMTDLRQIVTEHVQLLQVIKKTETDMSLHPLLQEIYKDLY
# Summary of the method: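 Test agents, titrated, stimulated HEK293 UAS-bla cells overnight (16 h, 37 C). Substrate CCF4 was then added for two hours at room temperature before fluorescence reading.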
# [7] = biological target: Peroxisome proliferator-activated receptor gamma (Homo sapiens) (UniProt P37231); assay: qHTS assay for small molecule antagonists of peroxisome proliferator-activated receptor gamma signaling (AID 588537; active means well fitted inhibition curve with a large enough effect in the signal ratio, with a control signal flat, not every such curve was filed as active; the % refers to the signal ratio;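 further: reporter cells co-stimulated with 50 nM rosiglitazone agonist during compound treatment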)
# Summary of the method: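 PPAR-gamma-UAS-bla HEK293 cells (3000/well, 1% charcoal/dextran-stripped FBS) were preincubated 6-6.5 h at 37 C, given titrated compounds, then stimulated with 50 nM rosiglitazone for 16 h. Beta-lactamase activity was read with CCF4 dye; IC50 came from Hill fits.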
# [8] = qHTS assay for small molecule agonists of the antioxidant response element (ARE) signaling pathway (AID 651741; active means well fitted activation curve with a large enough effect in the signal ratio; the % refers to the signal ratio; further: potency means the concentration at half of the fitted maximal effect)
# Summary of the method: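 ARE-bla HepG2 cells (beta-lactamase reporter under ARE control) were plated at 2,000 cells/well, preincubated 5 h at 37 C/5% CO2, then treated with DMSO-dissolved compounds for 16 h at 37 C; LiveBLAzer B/G FRET substrate added, fluorescence read after 2 h at room temperature.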
# [9] = biological target: Androgen receptor (Homo sapiens) (UniProt P10275); assay: qHTS assay for small molecule antagonists of androgen receptor signaling (AID 588516; active means well fitted curve in the direction sought with a large enough effect in the signal ratio, with a control signal flat, not every such curve was filed as active; the % refers to the signal ratio)
# Summary of the method: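 Compounds tested in titration against 10 nM R1881 in AR-responsive bla reporter HEK 293 cells; CCF4 fluorescence (460/530 nm) after 16 h exposure gave IC50 and efficacy.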
smiles,measurement,setting,value
CCCCCCCC/C=C\CCCCCCCCCCCCC,Potency,[1],inactive
same,activation,[2],5.8%
same,Potency,[3],inactive
same,activation,[4],-8.32%
same,Potency,[5],inactive
same,outcome,[6],inactive
same,Potency,[7],inactive
same,Potency,[8],inactive
CCCN(CCC)c1c([N+](=O)[O-])cc(C(F)(F)F)c(N)c1[N+](=O)[O-],Potency,[1],inactive
same,Potency,[3],inactive
same,activation,[4],-4.44%
Cc1c(Cl)cccc1Cl,Potency,[1],inactive
same,activation,[4],-6.09%
same,Potency,[5],inactive
same,outcome,[6],inactive
CN(C)Cc1cc(CN(C)C)c(O)c(CN(C)C)c1,Potency,[1],inactive
same,activation,[2],-17.5%
same,outcome,[9],inactive
same,Potency,[5],inactive
same,outcome,[6],inactive
same,Potency,[8],inactive
CC1(C)CC(OC(=O)CCCCCCCCC(=O)OC2CC(C)(C)NC(C)(C)C2)CC(C)(C)N1,Potency,[1],inactive
same,activation,[4],-2.43%
same,Potency,[5],inactive
same,outcome,[6],inactive
O=C1CCCCCCCCCCC1,Potency,[1],inactive
same,activation,[4],-8.83%
same,Potency,[5],inactive
same,outcome,[6],inactive
same,Potency,[7],inactive
same,Potency,[8],inactive
C1CCC2(CCCCO2)OC1,Potency,[1],inactive
same,activation,[4],-8.41%
same,Potency,[5],inactive
same,outcome,[6],inactive
same,Potency,[8],inactive
COCCO,Potency,[1],inactive
same,activation,[4],2.41% and 1.59%
same,Potency,[5],inactive
same,outcome,[6],inactive
same,Potency,[8],inactive
O=c1n(CCO)c(=O)n(CCO)c(=O)n1CCO,Potency,[1],inactive
same,Potency,[3],inactive
same,outcome,[6],inactive
same,Potency,[8],30.6 µM (active)
CCCCC(CC)COP(=O)(O)OCC(CC)CCCC (stereo not drawn),Potency,[1],inactive
same,Potency,[3],inactive
same,activation,[4],-13.4%
same,Potency,[8],54.5 µM (active)
CCO[Si](CCC#N)(OCC)OCC,Potency,[1],inactive
same,Potency,[3],inactive
same,activation,[4],2.23%
same,Potency,[5],inactive
same,Potency,[7],inactive
same,Potency,[8],inactive
C[C@]12CCC(=O)C=C1CC[C@@H]1[C@@H]2[C@@H](O)C[C@]2(C=O)[C@@H](C(=O)CO)CC[C@@H]12,Potency,[1],inactive
same,Potency,[2],15.8 µM (active)
same,Potency,[3],inactive
same,outcome,[6],inactive
CC(C)=CCC[C@@H](C)[C@H]1CC[C@@]2(C)C3=C(CC[C@]12C)[C@@]1(C)CC[C@H](O)C(C)(C)[C@@H]1CC3,Potency,[1],inactive
same,activation,[2],6.85%
same,Potency,[3],inactive
same,activation,[4],8.87%
same,Potency,[5],inactive
same,outcome,[6],inactive
CCN(Cc1cccc(S(=O)(=O)O)c1)c1ccc(C(=C2C=CC(=[N+](CC)Cc3cccc(S(=O)(=O)[O-])c3)C=C2)c2ccccc2)cc1,Potency,[1],inactive
same,Potency,[8],54.5 µM (active)
CCCCC/C=C\C/C=C\CCCCCCCC(=O)OC,Potency,[1],inactive
same,outcome,[6],inactive
same,Potency,[7],inactive
CCCCOCCOCCO,Potency,[1],inactive
same,Potency,[5],inactive
same,Potency,[8],inactive
C=CC(=O)OCC(C)OCC(C)OCC(C)OC(=O)C=C (stereo not drawn),Potency,[1],inactive
same,Potency,[5],inactive
same,Potency,[7],inactive
C[Si]1(C)O[Si](C)(C)O[Si](C)(C)O1,activation,[2],-4.74%
same,outcome,[6],inactive
same,Potency,[7],inactive
same,Potency,[8],inactive
O=C=NCCCCCCN=C=O,Potency,[1],inactive
same,outcome,[6],inactive
same,Potency,[7],inactive
same,Potency,[8],inactive
CO[Si](CCCOCC1CO1)(OC)OC (stereo not drawn),Potency,[3],inactive
same,activation,[4],-3.61%
same,Potency,[5],inactive
same,outcome,[6],inactive
same,Potency,[7],inactive
same,Potency,[8],inactive
CC(C)=CCC/C(C)=C\CO,activation,[2],-0.0899%
same,outcome,[9],inactive
same,Potency,[5],inactive
same,outcome,[6],inactive
OCc1cccc(Oc2ccccc2)c1,activation,[2],3.06%
same,Potency,[3],inactive
same,outcome,[6],inactive
same,Potency,[8],inactive
CO[Si](CCCNCCN)(OC)OC,activation,[2],4.85%
same,outcome,[9],inactive
same,outcome,[6],inactive
same,Potency,[7],inactive
COC(=O)CSc1cc(N=c2sc(=O)n3n2CCCC3)c(F)cc1Cl,activation,[2],-5.93%
same,Potency,[3],inactive
same,activation,[4],-2.45%
same,Potency,[5],inactive
same,outcome,[6],inactive
same,Potency,[7],inactive
C1=C/CC/C=C/CC/C=C/CC/1,Potency,[3],inactive
same,activation,[4],2.01%
same,Potency,[5],inactive
same,outcome,[6],inactive
same,Potency,[7],inactive
same,Potency,[8],inactive
CCCCCCCCCCCCCCCC,Potency,[1],inactive
same,Potency,[5],inactive
same,outcome,[6],inactive
CCOCCOCCOC(C)=O,Potency,[3],inactive
same,activation,[4],-7.35%
same,Potency,[5],inactive
same,outcome,[6],inactive
same,Potency,[8],inactive
C=C[Si](C)(C)O[Si](C)(C)C=C,Potency,[1],inactive
same,Potency,[5],inactive
same,outcome,[6],inactive
same,Potency,[7],inactive
same,Potency,[8],inactive
Cc1ccc(S(=O)(=O)C(I)I)cc1,Potency,[1],inactive
C=C(C)C(=O)OCCN(C)C,Potency,[1],inactive
same,Potency,[7],inactive
BrC1CCC(Br)C(Br)CCC(Br)C(Br)CCC1Br (stereo not drawn),activation,[2],-5.15%
same,outcome,[9],inactive
same,activation,[4],-5.02%
same,Potency,[5],inactive
same,outcome,[6],inactive
same,Potency,[8],inactive
O=S(=O)(O)c1ccc(N=Nc2cc(S(=O)(=O)O)c3ccccc3c2O)c2ccccc12,activation,[2],11.4%
same,outcome,[9],inactive
same,Potency,[3],inactive
same,activation,[4],-5.27%
same,Potency,[5],inactive
same,Potency,[7],inactive
CCCCCCc1ccc(N)cc1,activation,[2],-4.5%
same,outcome,[9],inactive
same,activation,[4],-7.39%
same,Potency,[5],inactive
same,outcome,[6],inactive
same,Potency,[7],inactive
O=C(Cl)c1ccc(C(=O)Cl)cc1,Potency,[1],inactive
same,Potency,[5],inactive
CCCCCCCCCCCC[N+](C)(C)[O-],activation,[2],-8.49%
same,Potency,[3],inactive
same,activation,[4],6.56%
same,Potency,[7],inactive
C/C=C/C/C=C\CCCCCCCCOC(C)=O,Potency,[1],inactive
same,outcome,[6],inactive
same,Potency,[7],inactive
same,Potency,[8],inactive
CC(=O)CC(=O)Nc1ccc(C)cc1C,activation,[2],7%
same,outcome,[9],inactive
same,activation,[4],7.78%
same,Potency,[5],inactive
same,Potency,[7],inactive
